{
  "source": "PubChem BioAssay (NCATS)",
  "note": "Inconclusive results are not listed. A call without a number means that no potency is given here. Activity calls are given as the source filed them. Calls come from the whole dose curve; as a rule, active = well fitted cell-killing curve with a large enough effect; inconclusive = small, poorly fitted or top-dose-only effect, or effect the other way; inactive = no such curve, though single readings can be large or run the other way. Potency is the fitted concentration of half-maximal effect.",
  "data": [
    {"experiment": "qHTS of pediatric cancer cell lines to identify multiple opportunities for drug repurposing: Confirmatory screen for SJ-GBM2 cells (AID 1347116);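 note: 48 hour compound exposure; nearly all actives have a fitted effect of over 60% in size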", "conditions": "SJ-GBM2 glioblastoma cells, viability; series mostly up to 45.9 µM", "text": "Drug repurposing or repositioning has been offered as a strategy for drug development in oncology programs. This approach has special potential for childhood cancers and other rare or orphan diseases, where the expected return on new drug development has been a disincentive to pharmaceuticals.\nIn this project we exploit the poly-pharmacology of drugs to discover new indications via phenotypic screening of a panel of 19 well-characterized cell lines derived from solid tumors seen in children and adolescents. The goal is to identify approved drugs with previously unrecognized anticancer properties that has the potential to reveal new mechanisms and biological processes involved in carcinogenesis or drug resistance. We employed a titration-based paradigm (quantitative high-throughput screening or qHTS), where all compounds were tested at multiple concentrations for their effect on cell viability. Concentration-response curves (CRCs) were derived directly from the primary screen, and both potency and efficacy values were used to identify compounds with robust bioactivity profiles. We screened the NIH Chemical Genomics Center (NCGC) Pharmaceutical Collection (NPC) and Mechanism Interrogation Plate (MIPE) small molecule collections of approved and investigational compounds against these cell lines; and measured metabolically active cells after 48 hours of compound treatment as a proxy for cell viability.\nAssay Submitter: Nathalia J. Martinez, National Center for Advancing Translational Sciences, National Institutes of Health, Rockville, MD, USA; email: natalia.martinez@nih.gov\n[1] Shen, M et al. Quantitative high-throughput phenotypic screening of pediatric cancer cell lines identifies multiple opportunities for drug repurposing. Oncotarget 2017 Dec 19;9(4):4758-4772. PMID 29435139.\nThe cells were obtained from University of North Carolina (UNC), Pediatric Preclinical Testing Program (PPT), and Coriell Institute (CI).\nqHTS cell viability assay:\nCells were assayed in growth media at a density of 500-1,000 cells/well. Five microliters of cells were dispensed into 1,536-well, white, solid-bottom, TC-treated plates (Greiner Bio One) using a multidrop dispenser and incubated at 37 degrees C, 5% CO2, under a humidified atmosphere for 5 hours. Twenty-three nanoliters of compounds and controls (neutral control DMSO or positive control bortezomib at final concentration of 2.3 µM) were subsequently transferred by Kalypsys pintool. For primary screens, the MIPE collection was tested at 11-point dilutions (final concentrations range from 0.78 nM to 46 µM) and the NPC collection at 8-point dilutions (final concentrations range from 0.59 nM to 46 µM). Compounds tested in follow-up screens were assayed at 11-point dilutions. Cells were incubated for 48 hours, followed by addition of 3 uL of CellTiter-Glo (Promega). After a 15 min incubation at room temperature, samples were analyzed for luminescence intensity using a ViewLux High-throughput CCD imager equipped with clear filters.", "values": [
      {"smiles": "CO[C@@H]1[C@@H](OC)[C@H](C)[C@@](O)(CC(=O)O)O[C@H]1[C@H](C)[C@H]1O[C@@]2(CC[C@@](C)([C@H]3CC[C@@](C)([C@@H]4O[C@@H]([C@H]5O[C@](C)(O)[C@H](C)C[C@@H]5C)C[C@@H]4OC4C[C@H](OC)[C@@H](OC)[C@H](C)O4)O3)O2)C[C@H](O)[C@H]1C", "note": "(stereo partly specified)", "Potency": "7.37 µM (active)"},
      {"smiles": "CC(C)=CCC/C(C)=C/CC/C(C)=C/C(=O)OCC(=O)[C@@]1(O)CC[C@H]2[C@@H]3CCC4=CC(=O)C=C[C@]4(C)[C@H]3[C@@H](O)C[C@@]21C", "Potency": "inactive"},
      {"smiles": "CC(C)(C)CC(=O)OCC(=O)[C@@]1(O)CC[C@H]2[C@@H]3CCC4=CC(=O)C=C[C@]4(C)[C@H]3[C@@H](O)C[C@@]21C", "Potency": "inactive"},
      {"smiles": "CCC1(c2cnc[nH]2)Cc2ccccc2C1", "Potency": "inactive"},
      {"smiles": "CCCCC(=O)OCC(=O)[C@H]1[C@H](C)C[C@H]2[C@@H]3C[C@H](F)C4=CC(=O)C=C[C@]4(C)[C@@]3(F)[C@@H](O)C[C@@]21C", "Potency": "20.8 µM (active)"},
      {"smiles": "CC(=O)[C@@]1(O)CC[C@H]2[C@@H]3C[C@H](C)C4=CC(=O)CC[C@]4(C)[C@H]3CC[C@@]21C", "Potency": "1.17 µM (active)"},
      {"smiles": "CCc1cc2cc(OC)c(OC)cc2c(Cc2ccccc2)n1", "Potency": "inactive"},
      {"smiles": "Cc1cc(OCCOCC[N+](C)(C)Cc2ccccc2)ccc1C(C)(C)CC(C)(C)C", "Potency": "14.7 µM (active)"},
      {"smiles": "CN(C)CCN(Cc1ccsc1)c1ccccn1", "Potency": "inactive"},
      {"smiles": "CCC1=C[C@@H]2CN(C1)Cc1c([nH]c3ccccc13)[C@@](C(=O)OC)(c1cc3c(cc1OC)N(C)[C@H]1[C@@](O)(C(=O)OC)[C@H](OC(C)=O)[C@]4(CC)C=CCN5CC[C@]31[C@@H]54)C2", "Potency": "0.0522 µM (active)"},
      {"smiles": "CC[C@@]1(O)C(=O)OCc2c1cc1n(c2=O)Cc2c-1nc1ccccc1c2/C=N/OC(C)(C)C", "Potency": "0.0928 µM (active)"},
      {"smiles": "Nc1ccc2cc3ccc(N)cc3nc2c1", "Potency": "5.85 µM (active)"},
      {"smiles": "CCOC(=O)O[C@]1(C(=O)OCCl)CC[C@H]2[C@@H]3CCC4=CC(=O)C=C[C@]4(C)[C@H]3[C@@H](O)C[C@@]21C", "Potency": "inactive"},
      {"smiles": "CCC(=O)O[C@]1(C(=O)COC)[C@@H](C)C[C@H]2[C@@H]3CCC4=CC(=O)C=C[C@]4(C)C3(F)[C@@H](O)C[C@@]21C", "note": "(stereo partly specified)", "Potency": "inactive"},
      {"smiles": "CCCCC(CC)CNC(=O)CC(C)OC(=O)CCC(=O)O", "note": "(stereo unspecified)", "Potency": "inactive"},
      {"smiles": "C[C@H]1C[C@H]2[C@@H]3CCC4=CC(=O)C=C[C@]4(C)[C@H]3C(=O)C[C@]2(C)[C@@]1(O)C(=O)CO", "Potency": "4.65 µM (active)"},
      {"smiles": "C[C@]12CCC(=O)C=C1CC[C@@H]1[C@@H]2[C@@H](O)C[C@@]2(C)[C@H]1CC[C@]2(O)C(=O)COC(=O)CCC(=O)O", "Potency": "inactive"},
      {"smiles": "Cc1ccc(C(=O)Oc2ccc(C(O)CNC(C)(C)C)cc2OC(=O)c2ccc(C)cc2)cc1", "note": "(stereo unspecified)", "Potency": "inactive"},
      {"smiles": "Nc1c2ccccc2nc2ccccc12", "Potency": "3.29 µM (active)"},
      {"smiles": "O=c1[nH]sc2cc(Cl)ccc12", "Potency": "20.8 µM (active)"},
      {"smiles": "C[C@H]1C[C@@H]2[C@H]([C@@H](O)C[C@@]3(C)[C@H]2CC[C@]3(O)C(=O)CO)[C@@]2(C)C=CC(=O)C=C12", "Potency": "inactive"}
    ]}
  ]
}
